Laboratory results from PubChem BioAssay AID1159580 (chemical genetic matrix, 2015).
Out of some 5,500 compounds screened, about 2,000 (36%) were called active. About 18% were inconclusive and are not listed. No stated cut-off is given here; in the data, active means normalized growth mostly below about 0.91 (no sharp cut-off); inconclusive means no clear call, values can overlap the other calls; inactive means mostly above about 0.92. The list shows a part of the results.

Experiment: chemical genetic growth profiling, strain panel (AID 1159580);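 further: tested at 20 µM; growth read once vehicle control cultures reached saturation at 30 °C; 1 = growth at the plate median or of vehicle wells; lower values mean less growth of the strain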
Conditions: growth OD

Measured: normalized growth

CC(=O)N[C@@H](CC(=O)O)C(=O)O
inactive: S. cerevisiae deletion strains, locus YJR043C, strain POL32, hits give low values 1.01 | S. cerevisiae deletion strains, locus YJR075W, strain HOC1, hits give low values 1.01 | S. cerevisiae deletion strains, locus YKL009W, strain mrt4, hits give low values 1.03 | S. cerevisiae deletion strains, locus YKL068W, hits give low values 1.01 | S. cerevisiae deletion strains, locus YKL085W, strain MDH1 (second series), hits give low values 1.01 | S. cerevisiae deletion strains, locus YKL085W, strain MDH1, hits give low values 1.01 | S. cerevisiae deletion strains, locus YKL160W, strain elf1, hits give low values 0.998 | S. cerevisiae deletion strains, locus YKL190W, strain CNB1, hits give low values 1.01 | S. cerevisiae deletion strains, locus YKR001C, strain vps1, hits give low values 1.01 | S. cerevisiae deletion strains, locus YKR026C, strain gcn3, hits give low values 1.01 | S. cerevisiae deletion strains, locus YKR091W, strain srl3, hits give low values 1 | S. cerevisiae deletion strains, locus YLL001W, strain dnm1, hits give low values 1.01 | S. cerevisiae deletion strains, locus YLL026W, hits give low values 1.01 | S. cerevisiae deletion strains, locus YLL041C, strain sdh2, hits give low values 1.01 | S. cerevisiae deletion strains, locus YLR027C, strain aat2, hits give low values 1.02 | S. cerevisiae deletion strains, locus YLR039C, strain RIC1, hits give low values 0.984 | S. cerevisiae deletion strains, locus YLR058C, strain SHM2, hits give low values 1.01 | S. cerevisiae deletion strains, locus YLR102C, strain apc9, hits give low values 1.01 | S. cerevisiae deletion strains, locus YLR221C, strain rsa3, hits give low values 0.974 | S. cerevisiae deletion strains, locus YLR258W, strain gsy2, hits give low values 0.997 | S. cerevisiae deletion strains, locus YLR262C, strain YPT6 (second series), hits give low values 1 | S. cerevisiae deletion strains, locus YLR262C, strain YPT6, hits give low values 1.01 | S. cerevisiae deletion strains, locus YLR268W, strain sec22, hits give low values 1.02 | S. cerevisiae deletion strains, locus YLR320W, strain mms22, hits give low values 0.992 | S. cerevisiae deletion strains, locus YLR330W, strain CHS5, hits give low values 1.01 | S. cerevisiae deletion strains, locus YLR342W, strain FKS1 (second series), hits give low values 1.01 | S. cerevisiae deletion strains, locus YLR342W, strain FKS1, hits give low values 1.01 | S. cerevisiae deletion strains, locus YLR357W, strain rsc2, hits give low values 1.01 | S. cerevisiae deletion strains, locus YLR370C, strain arc18, hits give low values 1.01 | S. cerevisiae deletion strains, locus YLR371W, strain rom2, hits give low values 1.02 | S. cerevisiae deletion strains, locus YLR384C, strain iki3, hits give low values 0.982 | S. cerevisiae deletion strains, locus YLR418C, strain cdc73, hits give low values 1.02 | S. cerevisiae deletion strains, locus YML016C, strain PPZ1, hits give low values 1.01 | S. cerevisiae deletion strains, locus YML032C, strain rad52, hits give low values 1.01 | S. cerevisiae deletion strains, locus YML120C, strain ndi1, hits give low values 1.01 | S. cerevisiae deletion strains, locus YML124C, strain tub3, hits give low values 1.02 | S. cerevisiae deletion strains, locus YMR058W, strain fet3, hits give low values 1.02 | S. cerevisiae deletion strains, locus YMR078C, strain ctf18, hits give low values 1 | S. cerevisiae deletion strains, locus YMR125W, strain sto1, hits give low values 1.01 | S. cerevisiae deletion strains, locus YMR129W, hits give low values 1 | S. cerevisiae deletion strains, locus YMR205C, strain PFK2, hits give low values 0.993 | S. cerevisiae deletion strains, locus YMR223W, strain ubp8, hits give low values 1.01 | S. cerevisiae deletion strains, locus YMR231W, strain pep5, hits give low values 1 | S. cerevisiae deletion strains, locus YMR263W, strain SAP30, hits give low values 1.01 | S. cerevisiae deletion strains, locus YMR307W, strain GAS1, hits give low values 1.03 | S. cerevisiae deletion strains, locus YNL067W, strain RPL9B, hits give low values 1.02 | S. cerevisiae deletion strains, locus YNL071W, strain lat1, hits give low values 1.01 | S. cerevisiae deletion strains, locus YNL128W, strain TEP1, hits give low values 1.02 | S. cerevisiae deletion strains, locus YNL153C, strain GIM3, hits give low values 1 | S. cerevisiae deletion strains, locus YNL209W, strain ssb2, hits give low values 1.01 | S. cerevisiae deletion strains, locus YNL233W, strain BNI4, hits give low values 1 | S. cerevisiae deletion strains, locus YNL248C, strain rpa49, hits give low values 0.91 | S. cerevisiae deletion strains, locus YNL250W, strain rad50, hits give low values 1.01 | S. cerevisiae deletion strains, locus YNL271C, strain bni1, hits give low values 1.02 | S. cerevisiae deletion strains, locus YNL298W, strain CLA4, hits give low values 1.01 | S. cerevisiae deletion strains, locus YNL307C, strain MCK1, hits give low values 1.02 | S. cerevisiae deletion strains, locus YNL322C, strain KRE1 (second series), hits give low values 0.994 | S. cerevisiae deletion strains, locus YNL322C, strain KRE1, hits give low values 1.01 | S. cerevisiae deletion strains, locus YNR049C, strain mso1, hits give low values 0.996 | S. cerevisiae deletion strains, locus YNR052C, strain pop2, hits give low values 1.01 | S. cerevisiae deletion strains, locus YOL006C, strain TOP1, hits give low values 1.04 | S. cerevisiae deletion strains, locus YOL012C, strain htz1 0.941 | S. cerevisiae deletion strains, locus YOL147C, strain pex11, hits give low values 1.01 | S. cerevisiae deletion strains, locus YOR001W, strain rrp6, hits give low values 0.988 | S. cerevisiae deletion strains, locus YOR061W, strain CKA2, hits give low values 1 | S. cerevisiae deletion strains, locus YOR069W, strain VPS5, hits give low values 1.01 | S. cerevisiae deletion strains, locus YOR070C, strain gyp1, hits give low values 1 | S. cerevisiae deletion strains, locus YOR080W, strain dia2, hits give low values 1 | S. cerevisiae deletion strains, locus YOR083W, strain WHI5, hits give low values 1 | S. cerevisiae deletion strains, locus YOR106W, strain vam3, hits give low values 1.01 | S. cerevisiae deletion strains, locus YOR136W, strain idh2, hits give low values 1.01 | S. cerevisiae deletion strains, locus YOR144C, strain elg1, hits give low values 1.02 | S. cerevisiae deletion strains, locus YOR184W, strain ser1, hits give low values 1.01 | S. cerevisiae deletion strains, locus YOR265W, strain rbl2, hits give low values 1.02 | S. cerevisiae deletion strains, locus YOR270C, strain vph1, hits give low values 1.01 | S. cerevisiae deletion strains, locus YOR290C, strain snf2, hits give low values 0.998 | S. cerevisiae deletion strains, locus YOR316C, strain cot1, hits give low values 1.01 | S. cerevisiae deletion strains, locus YPL051W, strain arl3, hits give low values 1.03 | S. cerevisiae deletion strains, locus YPL055C, strain LGE1, hits give low values 1.02 | S. cerevisiae deletion strains, locus YPL078C, strain atp4, hits give low values 1.02 | S. cerevisiae deletion strains, locus YPL106C, strain sse1, hits give low values 1.01 | S. cerevisiae deletion strains, locus YPL240C, strain hsp82, hits give low values 1.01 | S. cerevisiae deletion strains, locus YPL241C, strain CIN2, hits give low values 1.01 | S. cerevisiae deletion strains, locus YPR119W, strain clb2, hits give low values 1.02 | S. cerevisiae deletion strains, locus YPR141C, strain kar3, hits give low values 1.02 | S. cerevisiae deletion strains, locus YPR163C, strain tif3, hits give low values 1.03 | S. cerevisiae deletion strains, locus YPR167C, strain met16, hits give low values 1.01 | S. cerevisiae deletion strains, strain wtn01, hits give low values 1.01 | S. cerevisiae strains, strain wild type, hits give low values 1.01
